# Source: PubChem BioAssay (NCATS)
# “And” between values parts separate entries of the source, which are not always exact repeats. Equal values may be shown once. Records with an inconclusive call do not appear. Where a call stands in place of a potency, no number is given. The source made the active and inactive calls. Calls come from the whole dose curve; as a rule, active = well fitted curve in the direction sought with a large enough effect; inconclusive = small, poorly fitted or top-dose-only effect, or another doubt; inactive = no such curve, though single readings can be large; an effect the other way counts as inactive or inconclusive.
# Legend:
# [1] = qHTS of pediatric cancer cell lines to identify multiple opportunities for drug repurposing: Primary screen for LAN-5 cells (AID 1347100); note: potency is the fitted concentration of half-maximal effect
# In short: (§1)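 Cells (500-1,000/well) rested 5 h, then received compounds for 48 h; metabolically active cells were measured by CellTiter-Glo luminescence. Final concentrations spanned up to 46 µM (MIPE, 11-point) or 0.59 nM-46 µM (NPC, 8-point) in primary screens, 11-point in follow-ups.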
# [2] = qHTS of pediatric cancer cell lines to identify multiple opportunities for drug repurposing: Primary screen for OHS-50 cells (AID 1347103); note: nearly all actives have a fitted effect of over 40% in size; note: potency is the fitted concentration of half-maximal effect
# In short: as §1
# [3] = qHTS of pediatric cancer cell lines to identify multiple opportunities for drug repurposing: Primary screen for MG 63 (6-TG R) cells (AID 1347105); note: nearly all actives have a fitted effect of over 50% in size; note: potency is the fitted concentration of half-maximal effect
# In short: (§2)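 Following a 5-hour attachment period, cells at 500-1,000/well received compounds and were cultured for 48 hours. CellTiter-Glo was added and luminescence read to estimate viable, metabolically active cells.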
# [4] = qHTS of pediatric cancer cell lines to identify multiple opportunities for drug repurposing: Primary screen for control Hh wild type fibroblast cells (AID 1347106);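 note: series mostly up to about 46 µM; a drop in luminescence marks cytotoxicity and a rise apparent proliferation; nearly all actives have a fitted effect of over 55% in size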
# In short: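 Viability after 48 h compound treatment at 37C, 500-1,000 cells/well, read as ATP luminescence with CellTiter-Glo. Primary screens used 11-point (MIPE, 0.78 nM-46 µM) or 8-point (NPC, 0.59 nM-46 µM) final concentrations; follow-up screens used 11-point dilutions.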
# [5] = qHTS of pediatric cancer cell lines to identify multiple opportunities for drug repurposing: Primary screen for Rh30 cells (AID 1347107); note: series mostly up to about 46 µM; nearly all actives have a fitted effect of over 75% in size
# In short: as §1
# [6] = qHTS of pediatric cancer cell lines to identify multiple opportunities for drug repurposing: Primary screen for BT-12 cells (AID 1347101); note: nearly all actives have a fitted effect of over 25% in size; note: potency is the fitted concentration of half-maximal effect
# In short: as §1
# [7] = qHTS of pediatric cancer cell lines to identify multiple opportunities for drug repurposing: Primary screen for Rh18 cells (AID 1347102); note: nearly all actives have a fitted effect of over 65% in size; note: potency is the fitted concentration of half-maximal effect
# In short: as §1
# [8] = qHTS of pediatric cancer cell lines to identify multiple opportunities for drug repurposing: Primary screen for Rh41 cells (AID 1347108); note: nearly all actives have a fitted effect of over 70% in size; note: potency is the fitted concentration of half-maximal effect
# In short: as §2
# [9] = qHTS of pediatric cancer cell lines to identify multiple opportunities for drug repurposing: Primary screen for RD cells (AID 1347104); note: nearly all actives have a fitted effect of over 55% in size; note: potency is the fitted concentration of half-maximal effect
# In short: as §2
# [10] = qHTS of pediatric cancer cell lines to identify multiple opportunities for drug repurposing: Confirmatory screen for NB1643 cells (AID 1347109); note: nearly all actives have a fitted effect of over 45% in size; note: potency is the fitted concentration of half-maximal effect
# In short: as §1
smiles,measurement,setting,value
S=C(NCc1ccc2c(c1)OCO2)N1CCN(c2ncnc3c2oc2ccccc23)CC1,Potency,[1],30.3 µM (active)
same,Potency,[2],1.98 µM (active)
same,Potency,[3],inactive
same,Potency,[4],inactive
same,Potency,[5],inactive
CNCc1ccc(-c2[nH]c3cc(F)cc4c3c2CCNC4=O)cc1,Potency,[6],inactive
same,Potency,[7],inactive
same,Potency,[2],inactive
same,Potency,[3],inactive
same,Potency,[4],inactive
same,Potency,[5],inactive
same,Potency,[8],inactive
Cc1cc(Nc2nc(N[C@@H](C)c3ncc(F)cn3)ncc2Cl)n[nH]1,Potency,[6],34.3 µM (active)
same,Potency,[2],15.3 µM (active)
same,Potency,[9],16.6 µM (active)
same,Potency,[3],11.8 µM (active)
same,Potency,[4],inactive
same,Potency,[5],inactive
same,Potency,[8],9.35 µM (active)
CC1(C)CNc2cc(NC(=O)c3cccnc3NCc3ccncc3)ccc21,Potency,[1],20.9 µM (active)
same,Potency,[9],inactive
same,Potency,[4],inactive
same,Potency,[5],inactive
c1ccc(-c2nn3c(c2-c2ccnc4cc(OCCN5CCOCC5)ccc24)CCC3)nc1,Potency,[6],inactive
same,Potency,[7],inactive
same,Potency,[3],inactive
same,Potency,[4],inactive
same,Potency,[5],inactive
same,Potency,[8],inactive
Cc1cc2c(F)c(Oc3ncnn4cc(OC[C@@H](C)O)c(C)c34)ccc2[nH]1,Potency,[1],20.9 µM (active)
same,Potency,[2],30.6 µM (active)
same,Potency,[4],inactive
CC(C)C[C@H](NC(=O)[C@@H](O)[C@H](N)Cc1ccccc1)C(=O)O,Potency,[6],30.6 µM (active)
same,Potency,[2],19.3 µM (active)
same,Potency,[9],37.2 µM (active)
same,Potency,[4],inactive
same,Potency,[8],23.5 µM (active)
OC[C@H](Cc1ccccc1)Nc1nc(Oc2ccc3c(c2)CCC3)nc2c1ncn2Cc1ccc(-c2ccccc2)cc1,Potency,[1],inactive
same,Potency,[3],inactive
same,Potency,[4],inactive
same,Potency,[5],inactive
same,Potency,[8],inactive
same,Potency,[10],inactive
O=C1[C@H](Cc2ccc(O)cc2)N2C(=O)CCN(C(=O)NCc3ccccc3)[C@H]2CN1Cc1cccc2ccccc12,Potency,[1],10.5 µM (active)
same,Potency,[2],4.85 µM (active)
same,Potency,[3],3.72 µM (active)
CCCS(=O)(=O)Nc1ccc(F)c(C(=O)c2c[nH]c3ncc(-c4ccc(Cl)cc4)cc23)c1F,Potency,[1],20.9 µM (active)
same,Potency,[9],18.7 µM (active)
same,Potency,[3],14.8 µM (active)
CC(C)(N)C(=O)N[C@H](COCc1ccccc1)C(=O)N1CCC2(CC1)CN(S(C)(=O)=O)c1ccccc12,Potency,[1],inactive
same,Potency,[4],inactive
N#Cc1ccc(C(c2ccc(C#N)cc2)n2cncn2)cc1,Potency,[1],inactive
same,Potency,[4],inactive
OCCC#Cc1nc(-c2ccc(F)cc2)c(-c2ccncc2)n1CCCc1ccccc1,Potency,[1],16.6 µM (active)
same,Potency,[3],29.6 µM (active)
same,Potency,[4],inactive
same,Potency,[8],18.7 µM (active)
CNC(=O)c1ccc(N2C(=S)N(c3ccc(C#N)c(C(F)(F)F)c3)C(=O)C2(C)C)cc1F,Potency,[1],inactive
same,Potency,[3],inactive
same,Potency,[4],inactive
same,Potency,[5],inactive
same,Potency,[8],inactive
Cc1ccccc1C(C(=O)NC1CCCC1)N(C(=O)Cn1cnc2ccccc21)c1cccc(F)c1 (stereo not given),Potency,[1],inactive
same,Potency,[3],inactive
same,Potency,[4],inactive
same,Potency,[5],inactive
CCN(c1ccccc1)c1cc(NC)[n+](C)c(C)n1,Potency,[6],inactive
same,Potency,[7],inactive
same,Potency,[2],inactive
same,Potency,[9],inactive
same,Potency,[3],inactive
same,Potency,[4],inactive
same,Potency,[5],inactive
same,Potency,[8],inactive
CNC(=O)c1ccc(C)c(-n2c(C)cc(OCc3ccc(F)cc3F)c(Br)c2=O)c1,Potency,[1],20.9 µM (active)
same,Potency,[2],24.3 µM (active)
same,Potency,[9],inactive
same,Potency,[4],inactive
Clc1ccc(Nc2nnc(Cc3ccncc3)c3ccccc23)cc1,Potency,[1],inactive
same,Potency,[4],inactive
same,Potency,[5],inactive
same,Potency,[8],inactive
C#Cc1cccc(Nc2ncnc3cc(OCCOC)c(OCCOC)cc23)c1,Potency,[6],24.3 µM (active)
same,Potency,[7],18.7 µM (active)
same,Potency,[2],19.3 µM (active) and 6.92 µM (active)
same,Potency,[9],inactive
same,Potency,[3],inactive
same,Potency,[5],inactive
same,Potency,[8],11.8 µM (active)
CO[C@@H]1[C@H](N(C)C(=O)c2ccccc2)C[C@H]2O[C@]1(C)n1c3ccccc3c3c4c(c5c6ccccc6n2c5c31)C(=O)NC4,Potency,[1],0.526 µM (active)
same,Potency,[9],inactive
same,Potency,[3],0.743 µM (active)
same,Potency,[5],inactive
same,Potency,[8],inactive
same,Potency,[10],3.29 µM (active)
Nc1ncnc2nc(-c3ccc(N4CCOCC4)nc3)cc(-c3cccc(Br)c3)c12,Potency,[3],inactive
same,Potency,[4],inactive
O=C(C1CC1)N1CC[C@@H](Cn2c(-c3ccc(-c4ccc5occc5c4)cc3)nc3cnccc32)C1,Potency,[2],inactive
same,Potency,[3],inactive
same,Potency,[4],inactive
same,Potency,[5],inactive
same,Potency,[8],inactive
CCOc1ccc(Cc2cc([C@@H]3O[C@H](CO)[C@@H](O)[C@H](O)[C@@H]3O)ccc2Cl)cc1,Potency,[7],inactive
same,Potency,[3],inactive
same,Potency,[4],inactive
same,Potency,[5],inactive
same,Potency,[8],inactive
COc1cc(Oc2ccnc3cc(OC)c(OC)cc23)ccc1NC(=O)NC(C)c1nccs1 (stereo not given),Potency,[7],inactive
same,Potency,[9],inactive
same,Potency,[4],inactive
